Measured values taken from PubChem BioAssay (Tox21).
Records with an inconclusive call do not appear. Activity calls are given as the source filed them. Unless noted, the call rests on the fitted dose curve; in most records, active means well fitted curve in the direction sought with a large enough effect in the repeat runs; inconclusive means weak or mixed curves; inactive means no such curve, though single readings can be large; an effect the other way counts as inactive or inconclusive.

Columns and labels:
[1] = qHTS assay to identify small molecule antagonists of the estrogen receptor beta (ER-beta) signaling pathway - cell viability counter screen (AID 1259382);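 further: HEK293T cells carrying ER-beta-UAS-bla reporter stimulated with estradiol; series mostly up to about 92 µM; nearly all actives have a fitted effect of over 55% in size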
Outline: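 ER-beta-UAS-bla HEK293T cells (2,000/well, 2% charcoal-stripped FBS) were pre-incubated 6 hr at 37C, then given compound plus 1nM final 17-beta-estradiol for 16 hr. Viability was read in the same wells by CellTiter-Glo luminescence after 30 min at room temperature.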

[2] = target: Estrogen receptor (Homo sapiens) (UniProt P03372); test: qHTS assay to identify small molecule agonists of the estrogen receptor alpha (ER-alpha) signaling pathway in the presence of an antagonist (AID 1259383; calls by dose curve; further: top concentration of the series differs between compounds; nearly all actives have a fitted effect of over 15% in size)
Outline: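 VM7Luc4E2 cells (endogenous full-length ER-alpha, 4×ERE-luciferase) were precultured 5 days in phenol red-free medium with 10% charcoal-stripped FBS, given 10.0nM ICI-182,780 (final), then treated with compounds at 15 concentrations for 22hr at 37C; luminescence read with ONE-Glo.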

[3] = qHTS assay to identify small molecule agonists of the estrogen receptor alpha (ER-alpha) signaling pathway in the presence of an antagonist - cell viability counter screen (AID 1259386);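 further: series mostly up to about 92 µM; cells exposed to compounds for 22 h at 37 °C before the viability read; nearly all actives have a fitted effect of over 30% in size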
Outline: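 VM7Luc4E2 cells (endogenous full-length ER-alpha, 4×ERE-luciferase) were held 5 days in phenol red-free medium with 10% charcoal-stripped FBS, plated, then given 10.0nM ICI-182,780 and compounds at 15 concentrations for 22hr at 37C; viability read by CellTiter-Fluor fluorescence.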

[4] = target: Progesterone receptor (Homo sapiens) (UniProt P06401); test: qHTS assay to identify small molecule agonists of the progesterone receptor (PR) signaling pathway (AID 1346784; calls by dose curve; further: nearly all actives have a fitted effect of over 30% in size)
Outline: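 The screen uses PR-UAS-bla HEK 293T cells in charcoal-stripped serum (2%). Compounds are applied for 16 hr at 37C after a 6 hr pre-incubation, and reporter activity is detected with a FRET beta-lactamase substrate after 2 hr at room temperature.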

[5] = target: Progesterone receptor (Homo sapiens) (UniProt P06401); test: qHTS assay to identify small molecule antagonists of the progesterone receptor (PR) signaling pathway (AID 1346795; active means well fitted inhibition curve with a large enough effect in the signal ratio in the repeat runs, not every such curve was filed as active; the % refers to the signal ratio)
Outline: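 After 6 hr plating at 37C in 2% stripped-serum medium, PR-UAS-bla HEK293T cells got compounds, then 1 nM R5020. Sixteen hours later, LiveBLAzer substrate was applied for 2 hr at room temperature and fluorescence was recorded.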

[6] = qHTS assay to identify small molecule antagonists of the progesterone receptor (PR) signaling pathway - cell viability counter screen (AID 1346798); further: series mostly up to about 92 µM; nearly all actives have a fitted effect of over 50% in size
Outline: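 Viability was determined by ATP-based luminescence (CellTiter-Glo) in PR-UAS-bla HEK293T cells cultured in 2% charcoal-stripped serum and incubated 16 hr with compounds under R5020 stimulation.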

[7] = qHTS assay to identify small molecule agonists of the progesterone receptor (PR) signaling pathway - cell viability counter screen (AID 1346799; calls by dose curve; further: nearly all actives have a fitted effect of over 45% in size)
Outline: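 Viability was scored by ATP luminescence (CellTiter-Glo, 30 min, room temperature) in the same wells used for the reporter readout, after 16 hr compound exposure of PR-UAS-bla HEK293T cells.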

[8] = qHTS assay to identify small molecule antagonists of the TGF-beta/Smad signaling pathway - cell viability counter screen (AID 1346824); further: nearly all actives have a fitted effect of over 50% in size
Outline: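 SBE-bla HEK 293T cells were plated overnight at 37 C, then given compounds in DMSO plus TGF-beta1 (added as 0.25 ng/mL solution) for 5 hr. After the bla read, CellTiter-Glo was added to the same wells and luminescence read after 30 min at room temperature.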

[9] = qHTS assay to identify small molecule agonists of the TGF-beta/Smad signaling pathway - cell viability counter screen (AID 1346829); further: top concentration of the series differs between compounds; nearly all actives have a fitted effect of over 45% in size
Outline: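 Here the cytotoxicity of library compounds is measured in SBE-bla HEK 293T cells treated for 5 hr, using CellTiter-Glo added to wells already read for the beta-lactamase reporter.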

[10] = qHTS assay to identify small molecule agonists of the TGF-beta/Smad signaling pathway (AID 1346859; active means well fitted activation curve with a large enough effect in the signal ratio in the repeat runs, not every such curve was filed as active; the % refers to the signal ratio; further: series mostly up to about 77 µM)
Outline: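 Dual-wavelength fluorescence (460/530 nm emission) quantified beta-lactamase expression under the Smad binding element in HEK 293T cells following 5 hr compound treatment at 37 C.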

[11] = target: Thyrotropin-releasing hormone receptor (Homo sapiens) (UniProt P34981); test: qHTS assay to identify small molecule antagonists of the thyrotropin-releasing hormone receptor (TRHR) signaling pathway (AID 1346877; active means well fitted inhibition curve with a large enough effect in the repeat runs, not every such curve was filed as active; further: series mostly up to about 51 µM)
Outline: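 TRHR-expressing HEK293 cells were seeded, cultured 18 h at 37 °C, then loaded with calcium dye for 2 h. Compounds were pre-incubated 5 min at room temperature before 1 nM TRH (final) was added, and kinetic fluorescence was recorded for 3 min.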

[12] = target: Thyrotropin-releasing hormone receptor (Homo sapiens) (UniProt P34981); test: qHTS assay to identify small molecule agonists of the thyrotropin-releasing hormone receptor (TRHR) signaling pathway (AID 1346891; calls by dose curve; further: series mostly up to about 58 µM)
Outline: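 Kinetic fluorescence (3 min, 1 s intervals) reported intracellular calcium after compound transfer onto TRHR-Hek293 cells pre-loaded with dye for 2 h at 37 °C.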

[13] = Human pregnane X receptor (PXR) small molecule agonists, qHTS cell viability counter screen (AID 1346977); further: nearly all actives have a fitted effect of over 50% in size
Outline: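 HepG2 cells stably carrying the PXR-Luc reporter are cultured with 5% charcoal-stripped FBS and treated with compounds for 24hr. CellTiter-Fluor is added at 23hr and fluorescence is read after 1hr.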

[14] = Caspase-3/7 induction in HepG2 cells by small molecules, qHTS assay (AID 1346978); further: nearly all actives have a fitted effect of over 15% in size
Outline: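 Wild-type HepG2 cells (2,000/well) were settled 5 h at 37 C, 5% CO2, then exposed to compounds in DMSO for 17 h. Caspase-3/7 activity was read by luminescence 30 min after adding Caspase-Glo 3/7 reagent at room temperature.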

[15] = Caspase-3/7 induction in CHO-K1 cells by small molecules, qHTS cell viability counter screen (AID 1346979); further: nearly all actives have a fitted effect of over 35% in size
Outline: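 Seeding: 1,500 CHO-K1 cells/well. Rest: 5hr, 37C. Treatment: compounds in DMSO, 16hr. Read: CellTiter-Fluor, 1hr, fluorescence.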

[16] = Caspase-3/7 induction in CHO-K1 cells by small molecules, qHTS assay (AID 1346980); further: nearly all actives have a fitted effect of over 15% in size
Outline: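 Wild-type cells were seeded at 1,500 per well and settled 5 hr at 37 C, 5% CO2, then exposed to DMSO-dissolved compounds for 17 hr. Caspase-Glo 3/7 reagent was added, and luminescence was read after 30min at room temperature.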

[17] = qHTS assay to identify small molecule agonists or antagonists of the thyroid stimulating hormone receptor (TSHR) signaling pathway - wild type cell line counter screen (AID 1259384; calls by dose curve)
Outline: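 Wild-type HEK293 cells were plated 18 h at 37 C/5% CO2, pin-dosed with compound plus Ro20-1724 medium, held 30 min at room temperature, then given cAMP-d2 and anti-cAMP-cryptate; fluorescence was read after 1 h. Fifteen concentrations, triplicate.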

[18] = target: Thyrotropin receptor (Homo sapiens) (UniProt P16473); test: qHTS assay to identify small molecule antagonists of the thyroid stimulating hormone receptor (TSHR) signaling pathway (AID 1259385; calls by dose curve; further: nearly all actives have a fitted effect of over 20% in size)
Outline: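 TSHR-HEK293 cells were plated and held 18 h at 37C/5% CO2, then given compound plus Ro20-1724 and stimulated with TSH at 1.5 ng/mL final. After 30 min at room temperature, cAMP was detected with cAMP-d2/anti-cAMP-cryptate (1 h) by fluorescence.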

[19] = Caspase-3/7 induction in HepG2 cells by small molecules, qHTS cell viability counter screen (AID 1346981); further: series mostly up to about 92 µM; nearly all actives have a fitted effect of over 30% in size
Outline: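 Wild-type HepG2 cells (2,000/well) were allowed to settle for 5 hr at 37 C, 5% CO2, then dosed with compounds in DMSO by pin transfer. After 16 hr at 37 C, CellTiter-Fluor was added and fluorescence read 1 hr later.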

Measured: Potency

Thyrotropin-releasing hormone receptor (Homo sapiens), sequence (P34981 whole entry, looked up): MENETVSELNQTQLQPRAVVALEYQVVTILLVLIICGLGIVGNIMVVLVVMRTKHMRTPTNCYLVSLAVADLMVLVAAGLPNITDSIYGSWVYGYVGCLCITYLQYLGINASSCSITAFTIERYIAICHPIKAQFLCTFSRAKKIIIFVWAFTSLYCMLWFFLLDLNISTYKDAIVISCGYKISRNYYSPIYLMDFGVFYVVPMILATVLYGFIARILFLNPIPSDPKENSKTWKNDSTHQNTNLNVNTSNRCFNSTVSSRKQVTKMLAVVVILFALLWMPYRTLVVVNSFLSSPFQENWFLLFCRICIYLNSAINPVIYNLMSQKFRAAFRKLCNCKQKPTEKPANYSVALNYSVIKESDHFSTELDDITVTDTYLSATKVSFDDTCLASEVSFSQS
Estrogen receptor (Homo sapiens), sequence (P03372 whole entry, looked up): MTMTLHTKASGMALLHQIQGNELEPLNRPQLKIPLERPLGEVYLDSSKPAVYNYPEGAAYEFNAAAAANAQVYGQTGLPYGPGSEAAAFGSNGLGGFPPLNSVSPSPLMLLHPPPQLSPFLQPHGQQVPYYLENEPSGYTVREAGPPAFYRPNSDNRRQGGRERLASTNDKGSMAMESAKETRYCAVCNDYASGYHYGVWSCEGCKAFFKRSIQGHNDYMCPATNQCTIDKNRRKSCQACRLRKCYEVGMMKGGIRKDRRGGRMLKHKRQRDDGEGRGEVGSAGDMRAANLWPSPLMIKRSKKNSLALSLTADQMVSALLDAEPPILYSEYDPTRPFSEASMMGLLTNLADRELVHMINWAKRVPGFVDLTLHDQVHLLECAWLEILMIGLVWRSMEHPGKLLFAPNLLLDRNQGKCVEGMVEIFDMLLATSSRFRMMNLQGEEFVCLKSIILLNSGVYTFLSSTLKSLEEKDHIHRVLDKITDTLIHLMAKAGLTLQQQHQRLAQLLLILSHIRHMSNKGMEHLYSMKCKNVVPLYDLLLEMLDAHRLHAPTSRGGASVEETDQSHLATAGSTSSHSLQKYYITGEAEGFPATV
Progesterone receptor (Homo sapiens), sequence (P06401 whole entry, looked up): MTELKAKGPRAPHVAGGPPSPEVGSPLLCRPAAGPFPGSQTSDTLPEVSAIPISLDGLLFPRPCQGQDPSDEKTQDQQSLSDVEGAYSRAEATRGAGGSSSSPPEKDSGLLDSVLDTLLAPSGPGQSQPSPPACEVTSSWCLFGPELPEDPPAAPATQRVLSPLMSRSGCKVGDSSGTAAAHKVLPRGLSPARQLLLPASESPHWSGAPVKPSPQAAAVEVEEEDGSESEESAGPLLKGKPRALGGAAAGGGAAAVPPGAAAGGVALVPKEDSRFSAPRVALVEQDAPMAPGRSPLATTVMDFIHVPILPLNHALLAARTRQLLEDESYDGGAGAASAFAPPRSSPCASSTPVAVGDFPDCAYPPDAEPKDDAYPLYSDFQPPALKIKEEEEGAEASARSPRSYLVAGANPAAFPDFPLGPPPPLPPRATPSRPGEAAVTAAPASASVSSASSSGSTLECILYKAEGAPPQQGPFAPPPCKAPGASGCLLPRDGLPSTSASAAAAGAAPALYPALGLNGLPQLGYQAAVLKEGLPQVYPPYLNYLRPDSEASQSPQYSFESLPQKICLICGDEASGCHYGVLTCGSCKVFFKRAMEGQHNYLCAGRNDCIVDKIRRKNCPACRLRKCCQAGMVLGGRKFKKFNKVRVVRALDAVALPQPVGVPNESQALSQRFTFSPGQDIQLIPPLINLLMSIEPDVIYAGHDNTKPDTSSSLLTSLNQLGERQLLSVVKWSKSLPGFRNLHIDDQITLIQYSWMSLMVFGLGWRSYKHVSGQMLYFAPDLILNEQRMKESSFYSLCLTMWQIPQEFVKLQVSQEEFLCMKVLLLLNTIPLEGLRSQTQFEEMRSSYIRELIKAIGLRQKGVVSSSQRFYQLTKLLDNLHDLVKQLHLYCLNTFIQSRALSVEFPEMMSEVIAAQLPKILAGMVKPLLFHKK
Thyrotropin receptor (Homo sapiens), sequence (P16473 whole entry, looked up): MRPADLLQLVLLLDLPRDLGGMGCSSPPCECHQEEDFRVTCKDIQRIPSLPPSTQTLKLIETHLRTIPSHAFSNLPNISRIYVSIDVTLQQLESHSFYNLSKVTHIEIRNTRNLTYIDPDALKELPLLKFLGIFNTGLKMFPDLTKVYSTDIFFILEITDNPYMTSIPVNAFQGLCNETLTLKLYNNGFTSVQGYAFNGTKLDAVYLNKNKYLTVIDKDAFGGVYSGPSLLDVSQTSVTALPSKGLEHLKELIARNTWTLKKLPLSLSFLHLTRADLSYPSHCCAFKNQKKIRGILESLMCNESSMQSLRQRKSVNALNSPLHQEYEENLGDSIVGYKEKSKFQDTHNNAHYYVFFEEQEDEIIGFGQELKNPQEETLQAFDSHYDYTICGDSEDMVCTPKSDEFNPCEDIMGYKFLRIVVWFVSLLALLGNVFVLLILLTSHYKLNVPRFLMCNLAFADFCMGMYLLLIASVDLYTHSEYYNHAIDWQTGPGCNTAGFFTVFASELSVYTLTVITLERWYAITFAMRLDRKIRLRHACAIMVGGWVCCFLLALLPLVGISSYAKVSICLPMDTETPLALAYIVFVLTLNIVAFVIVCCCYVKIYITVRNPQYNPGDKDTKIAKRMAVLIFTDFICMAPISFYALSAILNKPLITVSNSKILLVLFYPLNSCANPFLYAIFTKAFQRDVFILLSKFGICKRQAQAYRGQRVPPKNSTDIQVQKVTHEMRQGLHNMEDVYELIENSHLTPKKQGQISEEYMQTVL

CC(C)SCc1ccco1
not listed: [17] | [18] | [19]
inactive: all other assays above

CCN(Cc1cccc(S(=O)(=O)O)c1)c1ccccc1
not listed: [3]
inactive: all other assays above

OC[C@@H](O)[C@H](O)[C@@H](O)[C@@H](O)CO
not listed: [5] | [11] | [12]
inactive: all other assays above

O=C1CC[C@H](C(=O)N2CCCCC2)N1
not listed: [4] | [5] | [11] | [12] | [19]
inactive: all other assays above

CC(C)C(=O)c1ccccc1
not listed: [4] | [19]
inactive: all other assays above

CCOC(=O)C(=O)c1csc(NC=O)n1
not listed: [4] | [5] | [6] | [15]
inactive: all other assays above

C=CCOc1c(Br)cc(C(C)(C)c2cc(Br)c(OCC=C)c(Br)c2)cc1Br
not listed: [6] | [7] | [11] | [12] | [14]
inactive: all other assays above

C=CCOc1c(Br)cc(Br)cc1Br
not listed: [5] | [6] | [18]
inactive: all other assays above

CC(=O)Nc1ncc([N+](=O)[O-])s1
not listed: [3] | [7]
inactive: all other assays above

Cc1ccccc1OCC1CO1 (stereo not given)
not listed: [17] | [18]
inactive: all other assays above

CCCCCCCCC(=O)OCC
not listed: [4] | [6] | [19]
inactive: all other assays above

CCCCOC(=O)[C@@H](C)Oc1ccc(Oc2ccc(C(F)(F)F)cn2)cc1
not listed: [11] | [12] | [18] | [19]
inactive: all other assays above

CCCCCCCCCCCCOC(C)=O
not listed: [4]
inactive: all other assays above

O=C(O)CCNC(=O)c1ccccc1
not listed: [3] | [4] | [8]
inactive: all other assays above

C=C[Si](C)(C)O[Si](C)(C)C=C
not listed: [6] | [7] | [11] | [12]
inactive: all other assays above
